Compounds with a hit are over-represented: about 1.2% of the library has one in this group of screens.
gsp agonist: activates gsp, the McCune-Albright syndrome mutation | Potency, µM (doses to about 76.9 µM), without a hit: at the top dose activation (cAMP increase), actives largely listed as activators | 340,000 compounds, 0.13% hits | gsp mutant cells, cAMP HTRF, 30 min; active = well fitted activation curve with a large enough effect; inconclusive = small, poorly fitted or top-dose-only effect, or another doubt; inactive = no such curve, though single readings can be large or run the other way; cell line not stated here;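 note: phosphodiesterase inhibitor Ro 20-1724 added with compounds to block cAMP breakdown; potency is the fitted concentration of half-maximal effect; nearly all actives have a fitted effect of over 60% in size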
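Cells in DMEM/10% FBS with G418 were pretreated with compounds in DMSO plus […] (300 uM stock) for 30 min at 37C. cAMP was measured by HTRF (cAMP-d2 plus anti-cAMP antibody-K) after 30 min at room temperature.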
TSHR antagonist: human thyrotropin receptor antagonism; 330,000 compounds, 0.2% hits; TSHR-expressing cells, TSH-stimulated cAMP HTRF, 2 h; hits give low values; activity change, negative = inhibition, % at 11.5 µM;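 active = activity change below a set negative limit, meaning inhibition stronger than a set level, cut at about -70% in these data; inconclusive = activity change between two set negative limits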; note: % is set by controls: 0 for no effect and ±100 for the full control effect
Target sequence (P16473 whole entry, looked up): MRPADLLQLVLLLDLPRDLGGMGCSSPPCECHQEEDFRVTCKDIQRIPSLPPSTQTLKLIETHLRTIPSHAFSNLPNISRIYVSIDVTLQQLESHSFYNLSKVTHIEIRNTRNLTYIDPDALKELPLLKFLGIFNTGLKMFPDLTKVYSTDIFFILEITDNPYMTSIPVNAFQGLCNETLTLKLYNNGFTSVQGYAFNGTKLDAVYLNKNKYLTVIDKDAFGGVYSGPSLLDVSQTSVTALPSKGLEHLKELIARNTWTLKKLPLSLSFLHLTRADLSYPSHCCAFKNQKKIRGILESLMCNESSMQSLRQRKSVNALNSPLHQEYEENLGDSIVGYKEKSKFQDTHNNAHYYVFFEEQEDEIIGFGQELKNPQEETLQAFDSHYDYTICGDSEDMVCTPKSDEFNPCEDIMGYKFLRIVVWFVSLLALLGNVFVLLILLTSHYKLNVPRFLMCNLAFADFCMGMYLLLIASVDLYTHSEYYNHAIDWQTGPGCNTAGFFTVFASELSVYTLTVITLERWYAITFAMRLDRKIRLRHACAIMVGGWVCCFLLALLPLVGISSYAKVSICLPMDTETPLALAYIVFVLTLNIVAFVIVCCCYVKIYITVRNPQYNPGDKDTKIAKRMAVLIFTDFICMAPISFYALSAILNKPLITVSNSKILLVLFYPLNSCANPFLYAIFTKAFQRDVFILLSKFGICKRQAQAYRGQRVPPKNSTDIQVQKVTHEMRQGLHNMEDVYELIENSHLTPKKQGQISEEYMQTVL
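TSHR-expressing cells were treated with compounds, then stimulated with TSH at EC80 (4nM final) for 2 hours at 37 deg C. Cellular cAMP was measured by HTRF competition between lysate cAMP and cAMP-d2 for a cryptate-labelled anti-cAMP antibody.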
CCT chaperon mod: changes cytosolic chaperonin activity; AID 651819; activity change, % (test concentration not listed), hits read low; 360,000 compounds, 0.3% hits; purified chaperonin ATPase assay, HTRF ADP detection, 30 min; in the data active = activity change below about -30%; note: % is set by controls: 0 for no effect and ±100 for the full control effect
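TRiC (40 or 20 nM final, by batch activity) in 30 mM Tris pH 7.4, 100 mM KCl, 5 mM MgCl2, 1 mM DTT was treated with compound at 76 uM single dose, then 10 uM ATP, 30 min at 37 °C. ADP was read by HTRF Transcreener.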
MmCpn inh: inhibitors of Methanococcus maripaludis chaperonin TRiC (MmCpn); Potency, µM (top dose mostly 76.9 µM), without a hit: at the highest dose activity, negative = inhibition, most hits filed as inhibitors; 330,000 compounds, 0.031% hits; purified Mm-Cpn ATPase, ADP Transcreener TR-FRET; active = well fitted inhibition curve with a large enough effect; inconclusive = small, poorly fitted or top-dose-only effect; note: potency is the fitted concentration of half-maximal effect; % is set by controls: 0 for no effect and ±100 for the full control effect; nearly all actives have a fitted effect of over 80% in size
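ATP (10 uM final) was added to archaeal chaperonin (25 nM final) after 10 min exposure to test compound at 37°C; after 30 min further incubation, ADP was detected by competitive TR-FRET.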
gsp antag: antagonizes gsp, the McCune-Albright syndrome mutation | gsp-mutant cells, cAMP HTRF, 30 min | Potency, µM (doses to about 76.9 µM), inactives show at the highest dose activity change, negative = inhibition, most hits filed as inhibitors | 340,000 compounds, 0.4% hits | AID 624288; calls by dose curve; cell line not stated here;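 note: intracellular cAMP measured with PDE inhibitor Ro 20-1724 present during compound exposure; potency is the fitted concentration of half-maximal effect; % is set by controls: 0 for no effect and ±100 for the full control effect; nearly all actives have a fitted effect of over 65% in size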
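G418-selected cells were plated in DMEM/10% FBS for 16-24 h at 37C, then treated with compounds plus the PDE inhibitor […] (300 uM solution added) for 30 min at 37C. Intracellular cAMP was measured by HTRF after 30 min lysis at room temperature.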
uPA surface inh: blocks generation of uPA at the cell surface | cell surface uPA generation assay, qHTS | Potency, µM (doses to about 38.3 µM), without a hit: top-dose activity change, negative = inhibition, most hits filed as inhibitors | 330,000 compounds, 0.31% hits; active = well fitted inhibition curve with a large enough effect; inconclusive = small, poorly fitted or top-dose-only effect; inactive = no such curve, though single readings can be large or run the other way; tested in mouse RAW 264.7 cells; note: potency is the fitted concentration of half-maximal effect; % is set by controls: 0 for no effect and ±100 for the full control effect; nearly all actives have a fitted effect of over 55% in size
Active calls of the source: *; ? = inconclusive; nt = no result shown; [ ] = another dose, or the depositor's remark.

SMILES	gsp agonist	TSHR antagonist	CCT chaperon mod	MmCpn inh	gsp antag	uPA surface inh
COc1ccc(OC)c(NC(=O)CN2C(=O)CSc3ccc(S(=O)(=O)N4CCCC4)cc32)c1	?	-6	1	-1%	-14%	-5%
Cc1ccc(C)c(NC(=S)N(CCc2nc3cc(C)c(C)cc3[nH]2)Cc2cccnc2)c1	-19%	-6	-58*	5%	-1%	4%
N#Cc1ccc(Oc2ccc(-c3nc4ccccc4nc3-c3ccccc3)cc2)cc1C#N	31%	6	1	0%	-1%	0%
Cc1cc(C)c(NC(=O)/C(=C/c2ccco2)c2ccccc2)c(C)c1	-8%	-6	-1	-1%	40µM*	0%
Cc1nc2ccc(NC(=O)c3cccc(S(=O)(=O)N(C)c4ccccc4)c3)cc2s1	-69%	-40	-2	-8%	35µM*	-8%
CCOc1ccc(C(=O)Nc2nnc(SCC(=O)NCC3CCCO3)s2)cc1 (centres undefined)	?	6	-3	2%	3%	?
O=C(CN1C(=O)c2ccccc2S1(=O)=O)c1ccc2c(c1)OCCO2	4%	-5	0	1%	-9%	2µM*
COc1ccc2c(c1)c(CC(=O)NCc1cc([N+](=O)[O-])ccc1O)c(C)n2C(=O)c1ccc(Cl)cc1	8%	?	-1	-1%	35µM*	-1%
Cc1ccc(CN2CC(C(=O)Nc3ccc(C)c(S(=O)(=O)N4CCCCC4)c3)CC2=O)cc1 (centres undefined)	-28%	nt	-41*	nt	-17%	-14%
Cc1cc(C=O)c(C)n1-c1ccc(Oc2ccc([N+](=O)[O-])cn2)cc1	0%	1	1	2%	10%	2%
CCC1CCCCN1C(=O)CSc1nnc2nc(C)cc(C)n12 (centres undefined)	7%	-1	-40*	-1%	-14%	-4%
CCOC(=O)c1[nH]c2c(c1C)C(=O)CC(c1ccco1)C2 (centres undefined)	?	-1	0	-1%	6%	?
O=c1[nH]c(CCl)nc2cc(-c3ccc(F)cc3)sc12	?	-21	-40*	0%	-19%	-18%
CC(=O)NC(=S)Nc1sc2c(c1C#N)CCCCC2	14%[15.4 µM]	16	-31*	2%	?	-10%
O=C(Nc1nc2c(s1)CCCC2)c1ccc(S(=O)(=O)N2CCCc3ccccc32)cc1	7%	-10	-1	-10%	-10%	12%
COC(=O)C1=C(C(=O)c2ccccc2)C(c2ccc(O)c(OC)c2)n2nnnc2N1 (centres undefined)	-19%	11	-1	0%	-14%	-3%
Cn1c2c(sc1=O)CCC2	52%	nt	0	nt	9%	-14%
CCOC(=O)C1CCN(C=Nc2cc(C)on2)CC1	-10%	3	1	1%	11%	0%
Cc1cccc(C)c1OCC(=O)Nc1ccccc1C(F)(F)F	-33%	-6	-38*	1%	-5%	-6%
CCCN(C(=O)Cn1ncc2c([nH]c3ccccc32)c1=O)c1ccccc1C	-5%	-3	-2	4%	0%	6%
CCOC(=O)c1oc2ccc(S(=O)(=O)n3nc(-c4ccc(OC)cc4)cc3N)cc2c1C	-14%	17	0	1%	-16%	?
Clc1ccc2[nH]c(-c3ccccc3)cc2c1	-3%	-7	-1	-2%	-14%	12%
O=C(CSc1nnc2c(Cl)cc(Cl)cn12)NC1CCS(=O)(=O)C1 (centres undefined)	10µM*	22	-3	1%	9%	-1%
Clc1ccccc1CN(Cc1ccco1)Cc1nnnn1C1CCCC1	-6%	-11	-70*	-5%	20µM*	-3%
COc1ccc(N2CCN(C(CNC(=O)C(=O)NCCCO)c3ccco3)CC2)cc1 (centres undefined)	17%	2	-69*	1%	-1%	-6%
SMILES	gsp agonist	TSHR antagonist	CCT chaperon mod	MmCpn inh	gsp antag	uPA surface inh
O=C1c2ccccc2C(=O)N1c1cccnc1	?	nt	-44*	nt	3%	8%
O=C(N/N=C/c1cccc([N+](=O)[O-])c1)c1cccc2cc[nH]c12	-2%[15.4 µM]	14	-3	-1%	-7%	4%
Cc1nc2ccccc2nc1SCC(=O)N1CCC(C)CC1	10µM*	2	0	-7%	12%	nt
O=C(CN1C2CCCC1CC(NC(=O)c1ccco1)C2)Nc1ccccc1 (centres undefined)	7%	10	-3	0%	-5%	-1%
O=C(COc1ccccc1[N+](=O)[O-])Nc1cccc(Cl)c1N1CCOCC1	-49%	-10	-3	1%	?	10µM*
CC(C)C12CN3CCN(CC(C3)/C1=N\NC(=O)Nc1ccccc1)C2	-4%[15.4 µM]	-13	-2	2%	3%	0%
c1ccc2c(c1)[nH]c1c(NCC3CCCO3)ncnc12 (centres undefined)	-1%	-10	0	0%	35µM*	-3%
COc1ccc(C2=NN(C(=S)Nc3ccccc3)C(c3ccccc3)C2)cc1 (centres undefined)	3%	1	-3	-24%	11%	-4%
CC1(C)CC(O)CC(C)(C)N1CC(O)COCc1ccccc1 (centres undefined)	?	-134*	0	-6%	2%	0%
Cc1nonc1NC(=O)CSc1nc(C23CC4CC(CC(C4)C2)C3)nc2ccccc12	-3%	-11	0	-1%	-29%	?
COc1ccc(NC(=O)CN(C)C(=O)c2cn(-c3ccccc3)nc2-c2ccc(Cl)cc2)cc1	-4%[15.4 µM]	1	-1	-2%	?	-5%
CC(Oc1ccccc1)C(=O)N1CCN=C1SCc1ccccc1 (centres undefined)	-1%[15.4 µM]	9	-42*	?	-24%	-3%
Clc1ccc(-n2ncc3c(N4CCCCCC4)ncnc32)cc1	-24%	15	0	-3%	-5%	?
COC(=O)c1ccc(Oc2nc(N(C)C)nc(N3CCOCC3)n2)cc1	-5%	-4	-1	1%	-4%	3%
O=C(Nc1ccccc1O)c1cccc(S(=O)(=O)Nc2ccccc2O)c1	0%[15.4 µM]	nt	-4	nt	-1%	-2%
CCOc1cccc(CN2CCCC(C(=O)c3cc(Cl)ccc3OC)C2)c1O (centres undefined)	-30%	1	-1	-1%	-22%	-5%
Cc1nc(C)c(C(=O)OCC(=O)N2CCN(c3ccccc3)CC2)s1	4%	5	0	1%	4%	5%
COc1ccccc1-c1sc2cc3c(cc2c1C#CCO)OCO3	?	56	-18	?	-13%	-4%
CS(=O)(=O)Nc1ccc(C2=NN(C(=O)C3CCCCC3)C(c3cccs3)C2)cc1 (centres undefined)	10%[15.4 µM]	-9	-2	-15%	25µM*	0%

From PubChem BioAssay
